Screens from PubChem.
VP16 counter – VP16 counterscreen qHTS for inhibitors of ROR gamma transcriptional activity; Drosophila S2 Gal4-VP16 UAS-luciferase, luminescence, 20 h; 310,000 compounds, 3.5% hits; Potency, µM (top dose mostly 53.6 µM), for the others: at the top dose activity, negative = inhibition, hits mostly inhibitors;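 note: Gal4-VP16 expression switched on by copper sulfate through the metallothionein promoter; nearly all actives have a fitted effect of over 50% in size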
TDP1 cell noCPT – qHTS for Inhibitors of human tyrosyl-DNA phosphodiesterase 1 (TDP1): qHTS in cells in absence of CPT. DT40 Tdp1-/- hTDP1 cells, no CPT, ATP luminescence, 48 h. Potency, µM (titrated, usually from 46.2 µM), without a hit: top-dose activity change, negative = growth inhibition, most hits filed as inhibitors. 420,000 compounds, 15% hits; note: nearly all actives have a fitted effect of over 55% in size
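Seeded 400 DT40-hTDP1 cells/well (vehicle DMSO, no 20 nM CPT); pinned compounds; ≥48 hr at 37 °C; CellTiter-Glo luminescence as viability measure.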
DT40 TDP1 CPT – qHTS for Inhibitors of human tyrosyl-DNA phosphodiesterase 1 (TDP1): qHTS in cells in presence of CPT | chicken DT40 Tdp1-/-;hTDP1 cells + 20 nM CPT, ATP luminescence, 48 h | Potency, µM (top dose mostly 46.2 µM), inactives show top-dose activity change, negative = growth inhibition, hits mostly inhibitors | 420,000 compounds, 12% hits | AID 686979, 2013; note: nearly all actives have a fitted effect of over 55% in size
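Chicken DT40 Tdp1-/- cells stably complemented with human TDP1 were seeded at 400 cells/well in medium containing 20 nM camptothecin, exposed to pin-transferred compounds, and grown at 37 °C for at least 48 hr. Viability was read as ATP luminescence.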
RORgamma inh – qHTS for inhibitors of ROR gamma transcriptional activity; AID 2551, 2010; Drosophila S2 Gal4-RORgamma UAS-luciferase reporter, 20 h; Nuclear receptor ROR-gamma (Mus musculus), P51450; Potency, µM (titrated, usually from 53.6 µM), without a hit: at the top dose activity change, negative = inhibition, most hits filed as inhibitors; 310,000 compounds, 5.4% hits; note: nearly all actives have a fitted effect of over 60% in size
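In this cell-based reporter format, copper sulfate (700 uM final) drives Gal4–ROR gamma fusion expression from a metallothionein promoter in Drosophila Schneider cells; compounds preincubated 1 hr, reporter read after 20 hr at ambient temperature.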
TDP1 block – qHTS Assay for Inhibitors of Tyrosyl-DNA Phosphodiesterase (TDP1); recombinant TDP1, AlphaScreen DNA substrate cleavage; Potency, µM (doses to about 130 µM), for inactives: top-dose activity change, negative = inhibition, usual class: inhibitors; AID 485290, 2010; 350,000 compounds, 0.28% hits; note: nearly all actives have a fitted effect of over 40% in size
Target sequence (Q9NUW8 whole entry, looked up): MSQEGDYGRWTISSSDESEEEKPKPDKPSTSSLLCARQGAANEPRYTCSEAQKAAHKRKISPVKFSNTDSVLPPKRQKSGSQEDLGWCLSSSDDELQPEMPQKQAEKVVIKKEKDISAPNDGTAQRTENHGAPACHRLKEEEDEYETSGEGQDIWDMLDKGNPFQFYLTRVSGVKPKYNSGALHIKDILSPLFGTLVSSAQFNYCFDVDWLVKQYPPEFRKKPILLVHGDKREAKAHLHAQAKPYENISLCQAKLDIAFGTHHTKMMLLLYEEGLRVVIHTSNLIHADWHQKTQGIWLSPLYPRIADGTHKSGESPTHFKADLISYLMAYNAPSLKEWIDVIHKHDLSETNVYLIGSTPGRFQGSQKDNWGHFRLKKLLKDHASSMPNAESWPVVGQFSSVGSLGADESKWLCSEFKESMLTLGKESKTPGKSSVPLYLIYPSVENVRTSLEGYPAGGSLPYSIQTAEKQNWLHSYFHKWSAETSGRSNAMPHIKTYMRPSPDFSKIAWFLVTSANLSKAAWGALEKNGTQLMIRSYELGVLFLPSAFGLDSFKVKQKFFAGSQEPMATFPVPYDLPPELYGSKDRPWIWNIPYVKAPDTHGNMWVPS
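E. coli-derived human Tdp1, 1 nM final. Cpd preinc 15 min RT; substrate 15 nM final, 5 min RT; AS bead mix 10 ug/ml final, 10 min RT. Signal loss = tyrosine-FITC cleavage. No-enzyme wells = max signal.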
An asterisk follows results filed as active; ? = inconclusive; . = not tested or not shown; ! = not active in a repeat; [ ] = another dose, or the depositor's remark. Rows were chosen to be rich in hits. Some 19% of all compounds tested hit in one or more screens of this group. Calls come from the whole dose curve; as a rule, active = well fitted curve in the direction sought with a large enough effect; inconclusive = small, poorly fitted or top-dose-only effect, or another doubt; inactive = no such curve, though single readings can be large; an effect the other way counts as inactive or inconclusive. % is set by controls: 0 for no effect and ±100 for the full control effect; potency is the fitted concentration of half-maximal effect.

SMILES	VP16 counter	TDP1 cell noCPT	DT40 TDP1 CPT	RORgamma inh	TDP1 block
C=C[C@@H](C1=CC(=O)C(OC)=C(OC)C1=O)c1ccccc1	?	0.73µM*	1.2µM*	?	9%
O=C(CCc1ccccc1)NN1C(=O)C2C3C=CC(O3)C2C1=O (stereo not given)	1%	-18%	-5%	22%	4%
Cc1ccc(C(=O)N/C(=C/c2cn(-c3ccccc3)nc2-c2ccccc2)C(=O)O)cc1	4%	7%	7%	5%	3%
Cc1cccc(N2CCN(C(=O)CNC(=O)c3ccccc3)CC2)c1C	9%	?	-11%	38%	.
Cc1ccccc1NC(=S)/C(=C(\[O-])c1ccc(C)c([N+](=O)[O-])c1)[n+]1ccccc1	-4%	?	?	-12%[10 µM]	5%
CCc1cccc(NS(=O)(=O)c2ccc3c(c2)N(C)CCO3)c1	?	?	13µM*	45%	8%
CCCCSc1nc2c([nH]1)c(=O)n(C)c(=S)n2C	.	?	-22%	.	.
CCn1c(SCC(=O)Nc2cc(C)on2)nnc1-c1ccccc1	-16%	-18%	-8%	30%	-1%[56.1 µM]
C=CCNC(=S)Nc1sc2c(c1C(=O)OCC)CC(C(C)C)OC2 (stereo not given)	4.5µM*	-18%	-27%	5µM*	-5%
O=C1Nc2ccc([N+](=O)[O-])cc2OC1CCN1CCN(c2ccccc2)CC1 (stereo not given)	4%	?	-11%	2%	0%
C=CCC[C@H](Cc1ccc(F)cc1)C(=O)OC[C@@H](C)NC(=O)[C@H](CC=C)CC(=O)N(CCO)Cc1ccccc1	.	18µM*	15µM*	.	0%
CCn1c(O)c(/C=N/N=C2CCCCC2)c2cc(C3=NNC(=O)CC3)ccc21	-2%	10µM*	8.2µM*	12%	4%
COc1ccc(OC)c(-c2csc(N(Cc3ccco3)C(=O)c3ccco3)n2)c1	-3%	21µM*	?	1%	5%
COc1cc(CC(=O)Nc2c(-c3ccccc3)[nH][nH]c2=O)cc(OC)c1	.	-17%	4%	.	.
CCNS(=O)(=O)c1ccc(C)cc1	3%	.	.	-3%	17%
CCc1ccc(-c2cc(C)no2)cc1S(=O)(=O)NCCCN1CCN(c2ccccc2)CC1	0%	?	?	2%	9%
O=C(/C=C/c1ccco1)Nc1ccc(Cl)c(-c2nc3cc(Cl)ccc3o2)c1	.	26µM*	?	.	-6%[12.3 µM]
Cc1nn(C)c2c1c(C(F)(F)F)cc(=O)n2C(C)C(=O)NCCC(C)C (stereo not given)	.	?	16µM*	.	-3%
COc1ccc(C2CC2/C(=N/O)c2ccccc2)cc1 (stereo not given)	-2%	18µM*	23µM*	22%	6%
COc1ccccc1OCc1ccc(C(=O)N2N=C(C(F)F)CC2(O)C(F)F)o1 (stereo not given)	-6%	-27%	4%	-20%	6%
CCCn1c(=O)c2sccc2n2c(CCCC(=O)Nc3ccc(Oc4ccccc4)cc3)nnc12	.	15µM*	10µM*	.	5%
COc1cccc(-c2cc(C(=O)N3CCN(c4ncccn4)CC3)c3ccccc3n2)c1	1%	23µM*	?	?	7%
CC1CCN(c2nn3c(=O)c(C(=O)NCCCOC(C)C)cnc3s2)CC1	.	-17%	-19%	.	8%
Cc1cccc(CN2CCN(C3CN(Cc4cn(Cc5cccc(Cl)c5)nn4)S(=O)(=O)C3)CC2)c1 (stereo not given)	.	15µM*	18µM*	.	.
COc1cccc(CNC(=O)c2cc(S(=O)(=O)N3CCCCC3)c[nH]2)c1	7%	?	?	-53%	5%
SMILES	VP16 counter	TDP1 cell noCPT	DT40 TDP1 CPT	RORgamma inh	TDP1 block
CCCCCc1c(-c2ccccc2F)ncn1CCc1ccccc1OC	.	18µM*	16µM*	.	.
C=CCSc1ncnc2c1oc1nc3c(cc12)COC(C)(C)C3	?	18µM*	-20%	14%	4%
CNC[C@H](O)c1ccc(O)c(O)c1	-3%	12µM*!	8.4µM*!	?	45µM*!
COc1cc2c(cc1NC(=O)Cc1ccc(C)cc1)oc1ccccc12	0%	?	?	?	5%
CCN(CC)S(=O)(=O)c1ccc(Cl)c(NC2=NCCCCC2)c1	-4%	-36%	-8%	8%	-5%
OCCC1CN(Cc2ccc(-c3ccco3)cc2)CCN1Cc1ccsc1 (stereo not given)	5%	?	?	7%	5%
